Gal4-VP16 FLuc: counter-screen for ROR gamma inhibitors: Gal4-VP16 reporter; Drosophila S2 Gal4-VP16 UAS-luciferase, luminescence, 20 h; Potency, µM (titrated, usually from 53.6 µM), most hits filed as inhibitors; actives 3.5% (n = 310,000); AID 2546;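 further: Gal4-VP16 expression switched on by copper sulfate through the metallothionein promoter; nearly all actives have a fitted effect of over 50% in size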
GALK inhibitor: blocks human galactokinase activity | P51570 | Purified GALK, Kinase-Glo residual ATP luminescence | Potency, µM (top dose mostly 57.5 µM), hits mostly inhibitors | actives 0.007% (n = 270,000) | AID 1868
Target sequence (P51570 whole entry, looked up): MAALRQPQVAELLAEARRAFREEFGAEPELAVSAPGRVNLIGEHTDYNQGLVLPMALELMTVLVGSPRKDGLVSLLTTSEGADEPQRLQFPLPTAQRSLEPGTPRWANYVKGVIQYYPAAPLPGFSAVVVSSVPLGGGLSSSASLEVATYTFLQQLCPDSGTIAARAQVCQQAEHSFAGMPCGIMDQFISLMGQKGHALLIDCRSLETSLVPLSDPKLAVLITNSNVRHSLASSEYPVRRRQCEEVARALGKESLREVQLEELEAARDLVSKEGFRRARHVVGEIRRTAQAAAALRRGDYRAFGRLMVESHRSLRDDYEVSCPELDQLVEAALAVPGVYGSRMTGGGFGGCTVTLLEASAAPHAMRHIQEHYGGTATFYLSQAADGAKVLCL
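GALK at 5 nM final was combined with compound, 35 uM ATP and 100 uM galactose in HEPES pH8.0 with MgCl2 and DTT. The reaction ran one hour at room temperature before luminescent ATP detection.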
rTrxR1 inhibitor: rat TrxR1 inhibition; recombinant rTrxR1, NADPH fluorescence consumption, selenite substrate; actives 1% (n = 390,000); AID 588453; Potency, µM (top dose mostly 114 µM), actives largely listed as inhibitors; further: nearly all actives have a fitted effect of over 65% in size
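Rat TrxR1 (90 nM in the dispensed reagent) was pre-reduced with 400 uM NADPH for 5 min at room temperature, then incubated with compound for 15 min. After 400 uM selenite was added, NADPH fluorescence (Ex 340/Em 450 nm) was followed for 8 min.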
Coupling enz: coupling enzyme interference in Giardia aldolase counter-screen; coupling enzyme system counterscreen, AmpLite Red fluorescence; activity change, negative = inhibition, % at 58.2 µM, hits read low; actives 0.67% (n = 290,000); AID 2472; in the data active means activity change below about -30%
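Counterscreen of the coupled detection system alone, without aldolase: glyceraldehyde-3-phosphate coupling enzymes plus AmpLite Red readout. Compounds at 57.5 uM final, 10 min RT preincubation, 20 min RT reaction, fluorescence 525/598 nm.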
RORgamma inh: inhibitors of mouse ROR gamma transcriptional activity | P51450 | Drosophila S2 Gal4-RORgamma UAS-luciferase reporter, 20 h | Potency, µM (titrated, usually from 53.6 µM), actives largely listed as inhibitors | actives 5.4% (n = 310,000); further: nearly all actives have a fitted effect of over 60% in size
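Drosophila S2 cells stably expressing Gal4-DBD/mouse RORγ fusion under metallothionein promoter plus UAS-luciferase; compound 1 h, then 700 uM CuSO4 induction for 20 h at ambient temperature; inhibition read as reduced luminescence.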
TrxR1 substrate: substrates of rat thioredoxin reductase 1; AID 588456; purified TrxR1 substrate turnover, NADPH consumption readout; actives 0.01% (n = 390,000); O89049; Potency, µM (highest dose often 114 µM); further: nearly all actives have a fitted effect of over 50% in size
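Rat TrxR1, dispensed at 90 nM, was prereduced with 400 uM NADPH (final) for 5 min at ~22 deg C, then incubated with compound 15 min before 400 uM selenite. A first-read NADPH fluorescence drop versus no-compound background flagged substrates.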
A number is an active result; [ ] = dose if it differs, or a comment. An excerpt weighted towards active compounds, which were near 5.9% of everything screened. Unless noted, the call rests on the fitted dose curve; in most records, active means well fitted curve in the direction sought with a large enough effect; inconclusive means small, poorly fitted or top-dose-only effect, or another doubt; inactive means no such curve, though single readings can be large; an effect the other way counts as inactive or inconclusive.

For O=C(CSc1ccccn1)N1CCCC(Nc2ccc(F)c(F)c2)C1 (stereo not given) the results were Gal4-VP16 FLuc inactive, GALK inhibitor inactive, rTrxR1 inhibitor inactive, RORgamma inh inactive and TrxR1 substrate inactive.
Screening COc1cc(CNc2ccc(N3CCCC3)cc2)ccc1OCc1ccccc1F returned Gal4-VP16 FLuc inactive, GALK inhibitor inactive, rTrxR1 inhibitor 10µM, Coupling enz inactive, RORgamma inh inactive and TrxR1 substrate inactive.
`COc1ccc(OC)c(NC(=O)CCn2c(=S)[nH]c3ccccc3c2=O)c1` gave Gal4-VP16 FLuc inactive, GALK inhibitor inactive, rTrxR1 inhibitor inactive, RORgamma inh inactive and TrxR1 substrate inactive.
`CCC(=O)Nc1cccc(-c2ccc(N3CCN(C)CC3)nn2)c1` gave Gal4-VP16 FLuc inconclusive, GALK inhibitor inactive, rTrxR1 inhibitor inactive, Coupling enz inactive, RORgamma inh 14µM and TrxR1 substrate inactive.
CC(=O)C(C)n1c(CN(C)Cc2ccccc2)nc2c1c(=O)n(C)c(=O)n2C (stereo not given) was read as Gal4-VP16 FLuc inconclusive, rTrxR1 inhibitor inactive, Coupling enz inactive, RORgamma inh inactive and TrxR1 substrate inactive.
For COc1ccccc1C(=O)NC(=S)Nc1ccc(N2CCCC2)cc1 the results were Gal4-VP16 FLuc inactive, GALK inhibitor inactive, rTrxR1 inhibitor inactive, Coupling enz inactive, RORgamma inh inconclusive and TrxR1 substrate inactive.
Screening CNC(=S)Nc1cc(Cl)ccc1Oc1ccccc1 returned Gal4-VP16 FLuc inconclusive, GALK inhibitor inactive, rTrxR1 inhibitor inactive, Coupling enz inactive, RORgamma inh 14µM and TrxR1 substrate inactive.
Screening O=C(CS(=O)(=O)Cc1ccccc1)Nc1nc2c(s1)CCCC2 returned Gal4-VP16 FLuc inactive, GALK inhibitor inactive, rTrxR1 inhibitor inactive, Coupling enz inactive, RORgamma inh inactive and TrxR1 substrate inactive.
`COCCN(Cc1cc2cc(C)c(C)cc2nc1Cl)C(=O)Nc1ccccc1` gave Gal4-VP16 FLuc inconclusive, GALK inhibitor inactive, rTrxR1 inhibitor inactive, Coupling enz inactive, RORgamma inh inactive and TrxR1 substrate inactive.
For Cc1cc(C)cc(-n2cc[nH]c2=S)c1 the results were Gal4-VP16 FLuc 10µM, GALK inhibitor inactive, rTrxR1 inhibitor inactive, Coupling enz inactive, RORgamma inh 7.1µM and TrxR1 substrate inactive.
For Cc1ccc(C(=O)NC(=S)NNC(=O)COc2ccc([N+](=O)[O-])cc2)cc1 the results were Gal4-VP16 FLuc 11µM, GALK inhibitor inactive, rTrxR1 inhibitor inconclusive, Coupling enz inactive, RORgamma inh 11µM and TrxR1 substrate inactive[0.0914 µM].
`CCOC(=O)C1=C(C)NC(SCC(=O)Nc2cc(C)on2)=C(C#N)C1c1cccs1` (stereo not given) gave Gal4-VP16 FLuc inactive, GALK inhibitor inactive, rTrxR1 inhibitor inactive, Coupling enz inactive, RORgamma inh inactive and TrxR1 substrate inactive.
O=C(O)c1c2c(nc3ccccc13)/C(=C/c1ccc(O)cc1)CC2 was read as Gal4-VP16 FLuc 12.6µM, GALK inhibitor inactive, rTrxR1 inhibitor inconclusive, Coupling enz inactive, RORgamma inh 7.94µM and TrxR1 substrate inactive.
Screening CC(C)(C)C(=O)N1CCN(c2ccc(NC(=O)c3ccc([N+](=O)[O-])o3)cc2)CC1 returned Gal4-VP16 FLuc 14µM, GALK inhibitor inactive, rTrxR1 inhibitor inactive, Coupling enz inactive, RORgamma inh inconclusive and TrxR1 substrate inactive.
Oc1cc2ccccc2nc1-c1ccccc1Cl was read as Gal4-VP16 FLuc inactive, GALK inhibitor inactive, rTrxR1 inhibitor inactive, Coupling enz inactive, RORgamma inh inactive and TrxR1 substrate inactive.
Cc1nc(CS(=O)(=O)c2ccc(Cl)cc2)cc(Sc2ccc(Cl)cc2)n1 was read as Gal4-VP16 FLuc 11µM, GALK inhibitor inactive, rTrxR1 inhibitor inactive, Coupling enz inactive, RORgamma inh inconclusive and TrxR1 substrate inactive.
CCSc1nnc(NC(=O)c2ccccn2)s1 was read as Gal4-VP16 FLuc 3.16µM, GALK inhibitor inactive, rTrxR1 inhibitor inactive, Coupling enz inactive, RORgamma inh 2µM and TrxR1 substrate inactive.
`Nc1c(C(=O)NCC2CCCO2)sc2nc3c(c(-c4ccco4)c12)CC/C3=C\c1ccco1` (stereo not given) gave Gal4-VP16 FLuc inactive, GALK inhibitor inactive, rTrxR1 inhibitor 14µM, Coupling enz inactive, RORgamma inh inactive and TrxR1 substrate inactive.
`CCNC(=S)Nc1cc(Cl)ccc1Oc1ccccc1` gave Gal4-VP16 FLuc 10µM, GALK inhibitor inactive, rTrxR1 inhibitor inactive[11.4 µM], Coupling enz inactive, RORgamma inh 4.5µM and TrxR1 substrate inactive[11.4 µM].
